In the library only some 3.1% were active in any assay of this set; here they are far more common.
TWEAK Fn14 block: inhibitors of TWEAK-Fn14 interaction signaling; TWEAK-stimulated Fn14 reporter cells, luciferase luminescence, 8 h; inhibition, % at 10 µM; 360,000 compounds, 2% hits; AID 1159606; in the data active = inhibition above about 50%
EBV LMP1 NFkB: Epstein-Barr LMP1 NF-kappaB reporter inhibition; LMP1-induced NF-kappaB luciferase reporter cells, luminescence; inhibition, % at 12.5 µM; 350,000 compounds, 0.69% hits; AID 504558; in the data active = inhibition above about 41%; inconclusive = no clear call, values can overlap the other calls;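 note: 0% = neutral control wells and 100% = reference inhibitor control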
PAX8 reporter: inhibitors of PAX8 transcriptional activity in RMG-I cells; inhibition, % at 12.6 µM; 360,000 compounds, 1.2% hits; RMG-I TPO-luciferase reporter, SteadyGlo, 24 h;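 active = mean replicate inhibition at least 60% with every replicate also reaching 60%; inconclusive = only one of the two criteria is met; inactive = mean below 60% and not all replicates reaching 60%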;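 note: luciferase light reporting Pax8 driven TPO promoter activity; plate controls were median of neutral control wells for no effect and mitoxantrone controls for full effect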
EWS-Fli block: blocks EWS/Fli oncoprotein-driven transcription; A673 NR0B1-luciferase reporter, viability-normalised; inhibition, % at 12.6 µM; 350,000 compounds, 0.67% hits;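 active = mean inhibition of at least 50% after viability correction, with every replicate also passing that limit; inconclusive = mean reaches 50% but only one of two replicates passes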;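 note: firefly luciferase signal divided by Alamar Blue viability fluorescence both relative to DMSO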
TROY NFkB inh: inhibitors of TROY-dependent NF-kB signaling; Q293 LMP1-TROYcd NF-kB luciferase reporter, 4 h; inhibition, % at 10 µM; 360,000 compounds, 0.98% hits;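 active = compounds whose plate-normalised and pattern-corrected inhibition of the luciferase reporter signal at the single screening dose is 50% or more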
LGR2 antag: Drosophila LGR2 receptor signaling inhibition | HEK293 LGR2, CRE-luciferase, bursicon-stimulated, 4 h | inhibition, % at 9.99 µM | 380,000 compounds, 0.35% hits | AID 720647;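 active = drop in luminescence signal, shown as inhibition above about 50% in the replicate tests, limit read from the data, passing the limit was not always enough; inconclusive = probably only some replicates passing the limit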;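 note: agonist challenge used bursicon conditioned medium at about half maximal strength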
Active calls of the source: *; ? = inconclusive; / = no result shown.

SMILES	TWEAK Fn14 block	EBV LMP1 NFkB	PAX8 reporter	EWS-Fli block	TROY NFkB inh	LGR2 antag
NC(=Nc1nc(-c2ccccn2)cc2ccccc12)c1ccccn1	31	67*	58	15	-1	-7
O=C(NCCC1CCCCN1S(=O)(=O)c1ccc(F)cc1)C(=O)NCc1ccncc1 (stereo not drawn)	0	2	69*	8	-4	1
CCCC(=O)Nc1ccc2c(c1)C(=O)N(C)[C@H]1CC[C@H](CC(=O)NC3CCCC3)O[C@@H]1CO2	/	/	-12	6	/	-7
C[C@@H]1CN([C@H](C)CO)C(=O)c2cc(-c3ccc(C#N)cc3)cnc2O[C@H]1CN(C)C(=O)Nc1ccc(F)cc1	/	/	/	-8	/	9
Cc1ccc2c(CSc3nnc4ccccn34)cc(=O)oc2c1C	-5	-3	66*	-37	-16	-9
COCc1[nH]nc2c1C(c1ccc(OC)c(OC)c1)C(C#N)=C(N)O2 (stereo not drawn)	13	-2	/	/	4	/
CCCC#Cc1ccc([C@H]2[C@@H](CO)N3C(=O)CN(C(=O)c4ccccc4)C[C@@H]23)cc1	/	/	/	/	/	3
N/C(=N\OC(=O)c1ccc(Cl)cc1Cl)c1ccncc1	-10	-33	-197	-40	-20	/
O=C(Nc1cc(F)ccc1F)N1CCN(c2ccnc3cc(Cl)ccc23)CC1	2	33	6	7	25	20
C[C@H](CO)N1C[C@H](C)[C@@H](CN(C)C(=O)Nc2ccc(F)cc2)Oc2ccc(NS(=O)(=O)c3ccccc3)cc2C1=O	/	/	-7	/	/	-1
Cc1cc2oc(=O)cc(-c3ccccc3)c2c(C)c1-c1ccc(O)cc1	-32	-9	-1	14	53*	-43
O=c1c(Sc2ccccc2)c(C(F)(F)F)[nH]n1-c1ccccc1	7	-3	/	/	53*	/
O=C(c1cnn2c(C(F)(F)F)cc(-c3ccccc3)nc12)N1CCCCC1c1cccnc1 (stereo not drawn)	15	1	23	23	5	18
COc1ccc(S(=O)(=O)N2CCCCN3[C@@H](CO)[C@H](c4ccc(-c5cccnc5)cc4)[C@@H]3C2)cc1	/	/	-4	/	/	34
CC(Oc1ccc(Br)cc1)C(=O)Nc1ccncc1 (stereo not drawn)	23	2	-8	10	5	-18
C[C@H](CO)N1C[C@H](C)[C@H](CN(C)C(=O)c2ccccc2)Oc2cc(/C=C/c3ccccc3)ccc2S1(=O)=O	/	/	40	8	/	-5
O=C(NNC(=O)c1cccc2ccccc12)c1cccc(F)c1	-18	2	87*	-10	-16	-20
CCOC(=O)c1c(C)[nH]c(C(=O)NNC(=O)c2ccccc2)c1C	53*	8	/	-26	-25	/
COc1ccc(NS(=O)(=O)c2ccc(N3CCCC3)c(NC(=S)Nc3cccc(C)c3C)c2)cc1	7	1	-15	/	-9	17
Cc1ccsc1-c1nc(CSCC(=O)N2CCN(c3ccccc3)CC2)c(C)o1	10	81*	/	-6	-1	5
CCCNC(=O)N1CCN(S(=O)(=O)c2ccc(C)c(C)c2)CC1	-5	47*	/	/	17	/
N=c1c(C(=O)NC2CCCCC2)cc2c(=O)n3ccccc3nc2n1Cc1ccccc1	-19	16	7	/	-8	15
NS(=O)(=O)c1ccc(Sc2nc3ccccc3s2)c([N+](=O)[O-])c1	84*	70*	78*	25	17	/
COc1ccccc1NS(=O)(=O)c1ccc2oc(SCc3ccc(F)cc3)nc2c1	28	2	13	/	24	10
C[C@H]1CN([C@@H](C)CO)S(=O)(=O)c2ccc(/C=C/c3ccccc3)cc2O[C@H]1CN(C)C(=O)Nc1cc(F)ccc1F	/	/	64*	16	/	6
SMILES	TWEAK Fn14 block	EBV LMP1 NFkB	PAX8 reporter	EWS-Fli block	TROY NFkB inh	LGR2 antag
COc1ccc(Sc2ccc(-c3nc4cnccn4c3NC3CCCCC3)cc2OC)cc1	62*	-13	-9	16	31	31
O=C(c1ccc(S(=O)(=O)N2CCCCC2)cc1)N1CCN(CCN2C(=O)c3cccc4cccc(c34)C2=O)CC1	54*	18	1	0	51*	77*
O=C(CSc1nnc(NC(=O)c2ccc3c(c2)OCO3)s1)NCc1ccco1	61*	48*	-1	27	1	60*
Cc1noc(C)c1NC(=O)N(C)C[C@H]1Oc2ccc(NC(=O)NC(C)C)cc2C(=O)N([C@@H](C)CO)C[C@H]1C	/	/	-27	-10	/	-11
CC(C)(C)CC(=O)O/N=C(\N)c1ccccn1	61*	17	10	/	0	62*
COc1cccc2c1C(=O)c1c(O)c3c(c(O)c1C2=O)CC(O)(C(C)=O)CC3OC1CC(N(C)C)C(O)C(C)O1 (stereo not drawn)	98*	93*	103*	65*	61*	101*
CCCNC(=O)[C@@H]1[C@@H](CO)[C@@H]2Cn3c(cccc3=O)[C@@H]2N1C(=O)C1CCCC1	/	/	/	-11	/	20
O=C(CSCc1ccccn1)Nc1ccccc1	1	-11	/	/	-11	-9
COCCNC(=O)c1cc2c(c(-c3cccc(-c4cccc(F)c4)c3)n1)[C@H](CCO)N(S(=O)C(C)(C)C)C2 (stereo partly drawn)	/	/	62*	5	/	8
CCn1cc(C(=O)NCc2cccs2)c(=O)c2ccc(C)nc21	4	-1	/	/	-6	1
N#Cc1cc(-c2ccccc2)nc(Oc2ccccc2)n1	61*	5	7	-6	48	21
Cc1ccc(-c2csc3ncn(/N=C/N(C)C)c(=O)c23)o1	98*	4	/	/	10	/
C[C@@H]1CN([C@H](C)CO)C(=O)c2c(c3ccccc3n2C)-c2ccccc2CO[C@@H]1CN(C)C(=O)CCC(F)(F)F	/	/	6	6	/	-2
Cc1ccc(OCC(=O)c2cc(C)n(-c3ccccc3)c2C)c([N+](=O)[O-])n1	85*	66*	4	/	59*	-27
O=C(CCNC(=O)c1ccccc1Cl)NCCc1ccc(C(F)(F)F)cc1	72*	1	-5	-1	14	4
